In the library only some 11% were active in any assay of this set; here they are far more common.
NS1 function inh: qHTS Assay for Inhibitors of Influenza NS1 Protein Function; Potency, µM (highest dose often 46.1 µM); hit rate 0.4% among 270,000; AID 2326, 2010; calls by dose curve; also: actives are rising curves; nearly all actives have a fitted effect of over 50% in size
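Read-out: OD600 growth recovery of NS1-expressing budding yeast. Cells grown overnight at 30C in -URA glucose medium, washed, resuspended and diluted 1:100 in 2% galactose assay medium, pH 6.0. Same strain lacking NS1 served as positive control.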
AMA1 RON2 block: qHTS for Inhibitors of AMA1-RON; Towards Development of Antimalarial Drug Lead: Primary Screen; Plasmodium falciparum AMA1 (3D7) - RON2 peptide interaction; AlphaScreen AMA1-biotinylated RON2 peptide binding; Potency, µM (doses to about 58.2 µM), usual class: inhibitors; hit rate 0.2% among 360,000; also: nearly all actives have a fitted effect of over 45% in size
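AMA1 (3D7) with his tag at 25 nM final met compounds first, then biotinylated RON2 peptide at 25 nM; detection used donor plus acceptor beads, 10 µg/mL apiece, read by AlphaScreen after 30 min at room temperature.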
Pf growth 48h: Primary qHTS for delayed death inhibitors of the malarial parasite plastid, 48 hour incubation | P. falciparum luciferase growth in erythrocytes, 48 h | Potency, µM (series often up to 28.7 µM), most hits filed as inhibitors | hit rate 5.9% among 310,000
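First compound was added to culture medium, then infected red cells at 0.1% parasitemia and 2% hematocrit (final). After incubation at 37 C under 5% CO2, luciferase detection reagent was dispensed and light output recorded.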
Sm TGR block: qHTS Assay for the Inhibitors of Schistosoma Mansoni Peroxiredoxins; purified TGR, DTNB reduction, TNB absorbance 405 nm; AID 485364, 2010; Potency, µM (highest dose often 114 µM), most hits filed as inhibitors; hit rate 3% among 360,000; also: nearly all actives have a fitted effect of over 60% in size
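First, TGR (20 nM dispensed) and NADPH were mixed with compound. Second, a 15 min room-temperature incubation followed. Third, further NADPH and then DTNB were added to start the reaction. Finally, TNB absorbance was monitored kinetically.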
Pf growth 96h: Primary qHTS for delayed death inhibitors of the malarial parasite plastid, 96 hour incubation. Potency, µM (highest dose often 28.7 µM), hits mostly inhibitors. P. falciparum luciferase reporter growth, 96 h. AID 504834, 2011. hit rate 6.9% among 320,000
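Plates of compound plus infected erythrocytes (2% hematocrit, 0.05% parasitemia final) incubate 96 hours, 37 C, 5% CO2. Detection reagent added; reduced luminescence from the parasites' luciferase reporter flags inhibition.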
A number is an active result; 0 = inactive; ? = inconclusive; - = no result given; [ ] = another dose, or the depositor's remark. Unless noted, calls follow the shape of the dose curve; as a rule, active = well fitted curve in the direction sought with a large enough effect; inconclusive = small, poorly fitted or top-dose-only effect, or another doubt; inactive = no such curve, though single readings can be large; an effect the other way counts as inactive or inconclusive.

SMILES | NS1 function inh | AMA1 RON2 block | Pf growth 48h | Sm TGR block | Pf growth 96h
COc1ccc(N=C2SCC(=O)N2Cc2ccccc2)cc1 | - | 0 | 0 | 0 | 9.28µM
Cc1cc(C)c2nc(-c3cccc(Cl)c3)c(C)c(C(=O)N3CCOCC3)c2c1 | 0 | 0 | 12µM | 0 | ?
Oc1cccc(-c2nc3c4c(ncn3n2)-c2ccccc2CC42CCCC2)c1 | 0 | 0 | 12µM | 0 | 9.3µM
COC(=O)c1ccccc1NC(=O)Cn1cnc([N+](=O)[O-])c1 | 0 | 0 | 0 | 0 | ?
CC(C)(C)C(=O)NC(=S)NCCc1ccccc1 | 0 | 0 | 0 | 20µM | 0
NC(=O)CCCn1c(C(=O)c2cc(Cl)c(N)c(Cl)c2)c2ccc([N+](=O)[O-])cc2[n+]1[O-] | - | 0 | ? | 0 | 9.28µM
COc1cccc(Oc2cn[nH]c2-c2ccc(OCC(=O)NN)cc2O)c1 | 0 | 0 | ? | 0 | ?
O=C(COc1cccc(Br)c1)N/N=C1\CCSC1 | - | 0 | 0 | ? | 0
CC(C)(C)n1nnnc1C(c1ccccc1)N1CCN(C(=O)C2CCCO2)CC1 (stereo unspecified) | - | 0 | - | - | -
Cc1ccc(N2C(=O)CSCC2=O)cc1 | 0 | 0 | 0 | 0 | -
CC1Cc2ccccc2N1C(=O)c1ccc(Br)o1 (stereo unspecified) | - | 0 | - | - | -
O=[N+]([O-])c1cccnc1N1CCC(c2cc(-c3ccc(Cl)cc3Cl)n[nH]2)CC1 | 0 | 0 | ? | 0 | -
Cc1ccc2nc(Cl)c3cc(C(=O)NCCCN4CCCC4)sc3c2c1 | - | 0 | ? | 0 | 0
COc1cccc(CN(Cc2cccnc2)S(=O)(=O)c2ccc(-n3cnnn3)c(C)c2)c1OC | 0 | 0 | 11.7µM | 0 | -
CSc1ccc(C(=O)N2CCC(CCC(=O)NCc3ccc(F)cc3)CC2)cc1 | 0 | 0 | ? | 0 | 0
CCN(CC)S(=O)(=O)c1ccc(/C=C/C(=O)Nc2ccc(F)cc2F)cc1 | 0 | 0 | ? | 0 | 6.57µM
O=C(Oc1ccccc1)c1ccccc1C(=O)Oc1ccccc1 | - | 0 | - | - | -
CCN(CC)S(=O)(=O)c1ccc(/C=C/C(=O)Nc2ccc(F)c(F)c2F)cc1 | 0 | 0 | 9.28µM | 0 | ?
Cc1ccc(CNC(=O)CCC2CCCN(C(=O)CCC(F)(F)F)C2)o1 (stereo unspecified) | 0 | 0 | 0 | 13µM | 8.3µM
CCCCn1c(-c2cccc(Br)c2)nc2cc3[nH]c(=O)c(C(C)C)nc3cc21 | 0 | 0 | ? | 0 | 6.6µM
COCCCNC(=O)c1ccc(Cn2c(=O)c3ccccc3n(CC(=O)Nc3c(C)cccc3C)c2=O)cc1 | - | - | - | 0 | -
COc1ccc(-c2noc(CN(C)Cc3ccccc3)n2)c(OC)c1OC | 0 | 0 | 0 | 0 | 3.7µM
CCN1CCc2c(sc(NC(=O)Cc3ccccc3)c2C(N)=O)C1 | 0 | 0 | 0 | 0 | ?
COc1cc(-c2cc(NC=O)c3ncc(-c4ccc(C(C)=O)cc4)n3c2)ccc1O | - | 0 | - | - | -
Cc1ccc(NC(=O)C2CCN(c3nc4ccccc4[nH]3)CC2)c(C)c1 | - | - | - | 0 | -
SMILES | NS1 function inh | AMA1 RON2 block | Pf growth 48h | Sm TGR block | Pf growth 96h
O=C(CCNS(=O)(=O)c1ccc2c(c1)CCC(=O)N2)NCc1ccc2c(c1)OCO2 | 0 | 0 | 0 | 0 | 0
O=C(Nc1ncccn1)c1cc(-c2cccc(Br)c2)nc2ccccc12 | 0 | 0[11.6 µM] | ? | 0 | 1.7µM
O=C(CSc1nc2ccccc2c(=O)n1Cc1ccco1)N1CCCCCC1 | 0 | 0 | 5.2µM | 0 | 0
CC(=O)c1cccc(N(C(=O)c2csnn2)C(C(=O)NC2CCCC2)c2ccccc2)c1 (stereo unspecified) | 0 | 0 | 0 | 0 | 0
COc1ccccc1OCC(=O)Nc1cc(S(=O)(=O)N2CCCCC2)ccc1N1CCCCC1 | ? | 0[11.6 µM] | 5.2µM | 0 | 2.1µM
Nc1nc(CN2CCN(C(c3ccccc3)c3ccccc3)CC2)nc(Nc2ccccc2)n1 | 0 | 0 | 8.3µM | ? | 4.7µM
COc1ccc(-c2ccc(CCC(=O)O)n2-c2cc(OC)ccc2OC)cc1 | - | 0 | - | - | -
Cn1nc(-c2ccc(Cl)cc2)nc2c(=O)n(C)c(=O)nc1-2 | 0 | - | ? | ? | 0.928µM
CCc1ccc(CNC(=O)c2ccc(NC(=O)N3CCCCc4ccccc43)cc2)cc1 | - | - | - | 0 | -
OC(COc1ccccc1)CN1CCN(C(c2ccccc2)c2ccccc2)CC1 (stereo unspecified) | 0 | 0 | ? | 0 | 0
O=C1C=C(c2cc(F)ccc2F)C[C@@H](c2ccc(Cl)cc2)C1 | - | 0 | 3.7µM | 0 | ?
O=C(Nc1nc(-c2ccccc2)cs1)Nc1ccc(F)cc1F | - | 0 | 0 | 0 | 0
CCOC(=O)c1c(S(=O)(=O)N2CCCC(C(=O)Nc3ncccc3C)C2)c(C)n(C)c1C (stereo unspecified) | ? | 0 | 0 | 0 | 11.7µM

Bioassay records from PubChem.
